Activity calls are given as the source filed them. Rule for the calls: active = hit-call score of the fitted dose curve at least 0.9, where 1 is the maximum; inactive = score below 0.9.
Columns and labels:
Details in all cases: mRNA level, 48 h; actives raise or lower the signal
[1] = read-out: Cytochrome P450 3A7 (Homo sapiens) (UniProt P24462); test: LTEA_HepaRG_CYP3A7: Life Technologies and Expression Analysis (LTEA) Assay for CYP3A7 using HepaRG (AID 2283492)
Summary of the method: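 HepaRG cells plated 48 h, then dosed in serum-free induction medium for 48 h at 8 concentrations (top 100 uM, half-log steps, 0.5% DMSO). CYP3A7 mRNA by qRT-PCR, normalised to ACTB/GAPDH/POLR2A; bidirectional fit versus DMSO.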

CYP3A5 (gene 1577) = test: LTEA_HepaRG_CYP3A5: Life Technologies and Expression Analysis (LTEA) Assay for CYP3A5 using HepaRG (AID 2283493)
Summary of the method: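 Human HepaRG hepatic cells receive 48 h chemical treatment at eight concentrations (half-log steps from 100 uM) in 0.5% DMSO. Expression of CYP3A5 is quantified by Fluidigm qRT-PCR and normalized to three reference genes.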

[2] = read-out: Fatty Acid-Binding Protein 1 (FABP1), FABP1 (gene 2168); test: LTEA_HepaRG_FABP1: Life Technologies and Expression Analysis (LTEA) Assay for Fatty Acid-Binding Protein 1 (FABP1) using HepaRG (AID 2283494)
Summary of the method: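 Values reflect bidirectional concentration-response fitting of FABP1 mRNA change against 0.5% DMSO controls. Human HepaRG cultures received eight half-log doses (top 100 uM) for 48 h; expression quantified by TaqMan qRT-PCR with housekeeping-gene normalization.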

[3] = read-out: Cytochrome P450 4A22 (Homo sapiens) (UniProt Q5TCH4); test: LTEA_HepaRG_CYP4A22: Life Technologies and Expression Analysis (LTEA) Assay for Cytochrome P450 4A22 (CYP4A22) using HepaRG (AID 2283495)
Summary of the method: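 qRT-PCR of CYP4A22 mRNA (Fluidigm TaqMan, normalized to three housekeeping genes) after 48 h chemical exposure of HepaRG cells; 8-point half-log series, top 100 uM, 0.5% DMSO vehicle. Bidirectional curve fitting vs DMSO baseline.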

[4] = read-out: Cytochrome P450 7A1 (Homo sapiens) (UniProt P22680); test: LTEA_HepaRG_CYP7A1: Life Technologies and Expression Analysis (LTEA) Assay for Cytochrome P450 7A1 (CYP7A1) using HepaRG (AID 2283496)
Summary of the method: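 HepaRG, 48 h exposure, 8-pt half-log series from 100 uM, 0.5% DMSO vehicle, duplicates. Readout: TaqMan qRT-PCR mRNA vs three housekeeping genes; bidirectional curve fit against DMSO baseline.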

[5] = read-out: Glutathione S-Transferase (GSTA2), GSTA2 (gene 2939); test: LTEA_HepaRG_GSTA2: Life Technologies and Expression Analysis (LTEA) Assay for Glutathione S-Transferase (GSTA2) using HepaRG (AID 2283497)
Summary of the method: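 Oxidative-stress marker GSTA2 is quantified by TaqMan qRT-PCR in HepaRG cultures treated 48 h across an eight-point range to 100 uM. Expression is normalized to endogenous controls and compared with 0.5% DMSO vehicle.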

[6] = read-out: Glutamate-cysteine ligase catalytic (GCLC), GCLC (gene 2729); test: LTEA_HepaRG_GCLC: Life Technologies and Expression Analysis (LTEA) Assay for Glutamate-cysteine ligase catalytic (GCLC) using HepaRG (AID 2283498)
Summary of the method: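 Oxidative-stress marker GCLC is measured as mRNA change in human HepaRG liver cells after 48 h chemical treatment in 0.5% DMSO, eight concentrations from 100 uM. Activity is fitted bidirectionally against vehicle.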

[7] = read-out: growth arrest and DNA damage 45 (GADD45G), GADD45G (gene 10912); test: LTEA_HepaRG_GADD45G: Life Technologies and Expression Analysis (LTEA) Assay for growth arrest and DNA damage 45 (GADD45G) using HepaRG (AID 2283499)
Summary of the method: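 Differentiated human HepaRG cells in serum-free induction medium were exposed for 48 h to 8 half-log concentrations up to 100 uM in 0.5% DMSO, in duplicate. GADD45G mRNA was measured by TaqMan qRT-PCR, normalised to ACTB, GAPDH and POLR2A, and fitted bidirectionally against DMSO.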

[8] = read-out: Glutamate-cysteine ligase regulatory (GCLM), GCLM (gene 2730); test: LTEA_HepaRG_GCLM: Life Technologies and Expression Analysis (LTEA) Assay for Glutamate-cysteine ligase regulatory (GCLM) using HepaRG (AID 2283500)
Summary of the method: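 Endpoint is GCLM transcript level by qRT-PCR, normalized to three housekeeping genes, after 48 h chemical exposure of human HepaRG cells (0.5% DMSO vehicle, top 100 uM, half-log dilutions). Fitting was bidirectional relative to DMSO.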

[9] = read-out: Glutathione S-transferase M3 (GSTM3), GSTM3 (gene 2947); test: LTEA_HepaRG_GSTM3: Life Technologies and Expression Analysis (LTEA) Assay for Glutathione S-transferase M3 (GSTM3) using HepaRG (AID 2283501)
Summary of the method: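 Differentiated HepaRG cells in serum-free induction medium were exposed in duplicate for 48 h to 8 half-log concentrations up to 100 uM in 0.5% DMSO. GSTM3 mRNA was measured by TaqMan qRT-PCR, normalized to ACTB/GAPDH/POLR2A, and fitted bidirectionally versus DMSO.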

Measured: AC50

Cytochrome P450 3A7 (Homo sapiens), sequence (P24462 whole entry, looked up): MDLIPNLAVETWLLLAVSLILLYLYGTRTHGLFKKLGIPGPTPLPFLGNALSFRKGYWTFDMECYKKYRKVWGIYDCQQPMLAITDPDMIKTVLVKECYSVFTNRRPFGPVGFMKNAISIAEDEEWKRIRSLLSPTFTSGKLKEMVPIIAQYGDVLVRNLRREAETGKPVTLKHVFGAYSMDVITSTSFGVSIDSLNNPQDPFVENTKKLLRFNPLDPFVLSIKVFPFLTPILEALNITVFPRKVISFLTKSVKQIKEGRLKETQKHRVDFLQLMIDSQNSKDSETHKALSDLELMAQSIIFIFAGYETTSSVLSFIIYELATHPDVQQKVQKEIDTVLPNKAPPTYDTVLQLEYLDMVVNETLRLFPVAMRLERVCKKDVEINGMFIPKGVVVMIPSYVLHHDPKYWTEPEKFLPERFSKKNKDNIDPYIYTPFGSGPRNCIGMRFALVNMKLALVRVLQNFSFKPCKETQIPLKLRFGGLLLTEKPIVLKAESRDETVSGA

O=Cc1ccco1
inactive: [1] | CYP3A5 (gene 1577) | [2] | [3] | [4] | [5] | [6] | [7] | [8] | [9]

O=C(N[C@H](c1ccccc1)[C@@H]1CN2CCC1CC2)c1c(Cl)ccc(C(F)(F)F)c1Cl
inactive: CYP3A5 (gene 1577) | [6] | [8] | [9]
active: [1] 76.2 µM | [2] 85.1 µM | [3] 14.6 µM | [4] 80.1 µM | [5] 73.7 µM | [7] 21.4 µM

c1ccc(N=Nc2ccccc2)cc1
inactive: [1] | CYP3A5 (gene 1577) | [2] | [3] | [4] | [5] | [6] | [7] | [8] | [9]

O=C1CCCO1
inactive: [1] | [2] | [3] | [4] | [7] | [8] | [9]
active: CYP3A5 (gene 1577) 9.92 µM | [5] 50 µM | [6] 9.92 µM

CCC(C)c1ccc(O)cc1 (stereo not drawn)
inactive: [1] | CYP3A5 (gene 1577) | [2] | [3] | [4] | [5] | [7] | [8] | [9]
active: [6] 0.397 µM

Cc1cc(N=Nc2ccccc2C)ccc1N
active: [1] 6.38 µM | CYP3A5 (gene 1577) 3.11 µM | [2] 5.03 µM | [3] 4.39 µM | [4] 12.8 µM | [5] 5.01 µM | [6] 1.67 µM | [7] 4.14 µM | [8] 50 µM | [9] 1.48 µM

Cc1ccc(N)cc1
inactive: [1] | CYP3A5 (gene 1577) | [2] | [3] | [4] | [5] | [6] | [7] | [8] | [9]

CCCCC(CC)COC(=O)c1ccc(C(=O)OCC(CC)CCCC)c(C(=O)OCC(CC)CCCC)c1 (stereo not drawn)
inactive: [1] | CYP3A5 (gene 1577) | [2] | [3] | [4] | [5] | [6] | [7] | [8] | [9]

Clc1ccccc1Cl
inactive: [1] | [2] | [3] | [4] | [5] | [6] | [7] | [8] | [9]

CCCCCCCCn1sccc1=O
inactive: [2] | [5] | [6] | [7] | [8] | [9]
active: [1] 89.1 µM | [3] 78.9 µM | [4] 82.2 µM

COC(=O)Nc1nc2ccccc2[nH]1
inactive: [1] | CYP3A5 (gene 1577) | [2] | [3] | [4] | [5] | [6] | [7] | [8] | [9]

O=C(Nc1ccccc1)c1ccccc1I
active: [2] 21.7 µM | [4] 28.9 µM | [6] 29.2 µM | [7] 10.3 µM | [8] 50 µM
inactive: [1] | [3] | [5] | [9]

CCCSC(=O)N(CCC)CCC
inactive: [1] | CYP3A5 (gene 1577) | [2] | [3] | [4] | [5] | [6] | [7] | [8] | [9]

COC(=O)c1ccccc1N
inactive: [1] | CYP3A5 (gene 1577) | [2] | [3] | [4] | [5] | [6] | [7] | [8] | [9]

O=[N+]([O-])C(Br)(CO)CO
inactive: [1] | [2] | [3] | [4] | [5] | [6] | [7] | [8] | [9]

CC(C)(C)OOC(C)(C)CCC(C)(C)OOC(C)(C)C
inactive: [1] | CYP3A5 (gene 1577) | [2] | [3] | [4] | [5] | [6] | [7] | [8] | [9]

CN(C)C(=O)Nc1ccc(Cl)cc1
inactive: [1] | [2] | [3] | [4] | [5] | [6] | [7] | [8] | [9]

C=CCc1ccc2c(c1)OCO2
inactive: [1] | [2] | [3] | [4] | [5] | [6] | [7] | [8] | [9]

[As]#[In]
inactive: [1] | [2] | [3] | [4] | [5] | [6] | [7] | [8] | [9]

Cc1ccc(N)c(N)c1
active: [1] 35.9 µM | [2] 74.8 µM | [5] 28.9 µM
inactive: CYP3A5 (gene 1577) | [3] | [4] | [6] | [7] | [8] | [9]

— PubChem BioAssay (EPA / NIEHS)
